Reference: PubChem BioAssay
The source made the active and inactive calls. The rule behind the calls is not given here.

What follows are compounds tested against Pantothenate synthetase (Mycobacterium tuberculosis (strain ATCC 25618 / H37Rv)) (UniProt P9WIL5) (assay: Coupled enzyme confirmation of inhibitors against recombinant Mtb PanC (AID 375;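 note: 0% = full reaction with vehicle and 100% = no enzyme background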)). Settings: coupled enzyme assay; at 10 µM, hits give high values.
Sequence of Pantothenate synthetase (Mycobacterium tuberculosis (strain ATCC 25618 / H37Rv)) (P9WIL5 whole entry, looked up): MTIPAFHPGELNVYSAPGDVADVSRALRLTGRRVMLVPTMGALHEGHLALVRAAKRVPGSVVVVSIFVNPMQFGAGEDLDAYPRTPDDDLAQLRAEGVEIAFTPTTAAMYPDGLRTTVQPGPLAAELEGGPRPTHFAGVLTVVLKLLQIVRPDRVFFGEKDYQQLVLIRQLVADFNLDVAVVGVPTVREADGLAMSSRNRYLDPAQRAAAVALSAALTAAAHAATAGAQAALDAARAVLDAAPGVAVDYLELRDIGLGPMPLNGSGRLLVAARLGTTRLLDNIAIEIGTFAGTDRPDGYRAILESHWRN
For `CCOc1ccc(NC(=O)CC2NCCNC2=O)cc1` (stereo not given), the inhibition was 9% (inactive).
With `CC(=O)OCC[N+](C)(C)C` the inhibition was 0% (inactive).
In the case of `COc1cccc(-c2cc(C(=O)N3CCCCCC3)no2)c1`, the inhibition is reported as 1% (inactive).
In the case of `CC(C)Oc1cccc(-c2cc(C(=O)N3CCN(S(C)(=O)=O)CC3)c3ccccc3n2)c1`, the inhibition is reported as 5% (inactive).
For `CCOC(=O)c1ccc(NC(=O)CCc2nc(-c3ccc(C)cc3)no2)cc1`, the inhibition was 0% (inactive).
For `Cc1cc2ncn(C(=O)N3CCOCC3)c2cc1C`, the inhibition was 0% (inactive).
`CN1CCN(C(c2cccc(C(F)(F)F)c2)c2nnnn2C(C)(C)C)CC1` (stereo not given) was tested, and the inhibition was 1% (inactive).
With `CC(C)(C)N(Cc1cc2ccccc2[nH]c1=O)C(=O)C1CCCCC1` the inhibition was 3% (inactive).
In the case of `CCOc1nc2ccccc2nc1NS(=O)(=O)c1ccccc1`, the inhibition is reported as 1% (inactive).
For `CC(=O)O[C@@]12CO[C@@H]1C[C@H](O)[C@@]1(C)C(=O)[C@H](O)C3=C(C)[C@@H](OC(=O)[C@H](O)[C@@H](NC(=O)OC(C)(C)C)c4ccccc4)C[C@](O)([C@@H](OC(=O)c4ccccc4)[C@H]21)C3(C)C`, the inhibition was 0% (inactive).
`Cc1ccc(-c2nc(-c3cccnc3)no2)c(C)c1` was tested, and the inhibition was 5% (inactive).
In the case of `CCCOc1ccc(N2C(=O)CC(SCCN)C2=O)cc1` (stereo not given), the inhibition is reported as 0% (inactive).
`O=C(O)c1ccc(S(=O)(=O)Cc2ccccc2)cc1` was tested, and the inhibition was 0% (inactive).
`CCOC(=O)C(NC(C)=O)(Nc1ccc(S(=O)(=O)Nc2nccs2)cc1)C(F)(F)F` (stereo not given) was tested, and the inhibition was 3% (inactive).
In the case of `COCCNC(=O)C1CCCN(c2ncccn2)C1` (stereo not given), the inhibition is reported as 0% (inactive).
With `Cc1cccc(Nc2ncc3c(n2)CC(c2ccco2)CC3=O)c1` (stereo not given) the inhibition was 1% (inactive).
With `Cc1ccc2occ(CN3CCN(c4ccccc4)CC3)c(=O)c2c1` the inhibition was 0% (inactive).
For `CCOCC(=O)Nc1sc2c(c1C(=O)OCC)CCCC2`, the inhibition was 0% (inactive).
With `CSC1=C(C#N)C(C)CC(=O)N1` (stereo not given) the inhibition was 0% (inactive).
With `CC(NCc1ccco1)C(=O)N1CCc2ccccc2C1` (stereo not given) the inhibition was 5% (inactive).
For `Cc1cc(C)nc(NC(=O)c2ccc(OC(C)C)cc2)n1`, the inhibition was 0% (inactive).
`Cc1cc(NC(c2cccnc2)c2c(C)[nH]c3ccccc23)no1` (stereo not given) was tested, and the inhibition was 0% (inactive).
For `CCCC(=O)Nc1ccc(NC(=O)C2CC2)cn1`, the inhibition was 2% (inactive).
For `CCOC(=O)c1cccc(NC(=O)CSc2nc3cccnc3n2C)c1`, the inhibition was 0% (inactive).
For `O=C(NC1CCCCC1)N(Cc1ccc(F)cc1)Cc1nc2ccccc2c(=O)[nH]1`, the inhibition was 9% (inactive).
With `CCCCOc1ccc(N(CC(=O)NC2CCCC2)C(=O)CCC(=O)Nc2ccccn2)cc1` the inhibition was 0% (inactive).
For `Cc1cccc(-n2nc3c(c2NC(=O)CCC2CCCCC2)CS(=O)C3)c1C` (stereo not given), the inhibition was 3% (inactive).
For `CCc1nnc(NC(=O)C2CC(=O)N(Cc3ccco3)C2)s1` (stereo not given), the inhibition was 0% (inactive).
With `Cn1c(=O)cc(SCC(=O)NCc2cccnc2)c2ccccc21` the inhibition was 4% (inactive).
For `O=c1[nH]cnc2c1C1(CCCC1)Cc1ccccc1-2`, the inhibition was 0% (inactive).
In the case of `COc1cccc(C2C(C(=O)c3ccc(C)o3)=C(O)C(=O)N2CCCN(C)C)c1` (stereo not given), the inhibition is reported as 0% (inactive).
With `O=C(CSc1nnc2ncccn12)N1CCCCCC1` the inhibition was 0% (inactive).
In the case of `COCCn1c(Sc2nc(C)cs2)nc2c1c(=O)[nH]c(=O)n2C`, the inhibition is reported as 0% (inactive).
`CC(C)(C)OC(=O)N1CC=C2C(C#N)=C(N)C(C#N)(C#N)[C@H](c3cccnc3)[C@H]2C1` was tested, and the inhibition was 5% (inactive).
With `CCOC(=O)C(NC(=O)C1CCCN1C(=O)OCc1ccccc1)C(=O)OCC` (stereo not given) the inhibition was 4% (inactive).
For `COCCSc1nnc(NC(=O)Cc2ccccc2OC)s1`, the inhibition was 4% (inactive).
In the case of `Cc1nnc(SCC(=O)Nc2cc(C(F)(F)F)ccc2N2CCOCC2)o1`, the inhibition is reported as 0% (inactive).
`COCCn1nnnc1C(C(C)C)N(Cc1cccnc1)Cc1ccccc1Cl` (stereo not given) was tested, and the inhibition was 2% (inactive).
In the case of `Cc1cc(C)c2cc(CN(CC3CCCO3)C(=O)NC3CCCCC3)c(=O)[nH]c2c1` (stereo not given), the inhibition is reported as 0% (inactive).
`COc1ccc(Cn2nnnc2C(c2ccccc2OC)N2CCC(C(N)=O)CC2)cc1` (stereo not given) was tested, and the inhibition was 0% (inactive).
